Experimental findings from paper PMC7826789 (International Journal of Molecular Sciences, 2021) are described below.

Details in all cases: Compound Concentration (nM):1000
Experiment [1] concerns CSNK2A2.
Experiment [2] has as its system T1, CTK.
T1 construct: gene MATK

In experiment [3] the test system is DAPK1.
Experiment [4] relates to DAPK2.
For experiment [5], the system named is DAPK3.
For experiment [6], the system named is T2, DCAMKL1.
T2 construct: gene DCLK1

Experiment [7] concerns T3, DCAMKL2.
T3 construct: gene DCLK2

The test system of experiment [8] is T4, DCAMKL3.
T4 construct: gene DCLK3

Experiment [9] concerns DDR1.
Experiment [10] relates to DDR2.
The subject of experiment [11] is T5, DLK.
T5 construct: gene MAP3K12

In experiment [12] the test system is T6, DMPK2.
T6 construct: gene CDC42BPG

Experiment [13] deals with DMPK.
Experiment [14] relates to T7, DRAK1.
T7 construct: gene STK17A

Experiment [15] concerns T8, DRAK2.
T8 construct: gene STK17B

Experiment [16] has as its system DYRK1A.
The test system of experiment [17] is DYRK1B.
Experiment [18] concerns DYRK2.
Experiment [19] has as its system EGFR(E746-A750del).
Experiment [20] has as its system EGFR(G719C).
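Also: KINOMEscan scanMAX binding as percent activity remaining versus control; lower means stronger binding.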

Take `CN(C)CCNC(=O)Nc1ccc(N(C)c2ccnc(Nc3ccc(CS(C)(=O)=O)cc3)n2)cc1.Cl` [GW830900A]: the “Percent Control” value is 62% in experiment [1]; 86% in [2]; 94% in [3]; 100% in experiment [4]; 100% in experiment [5]; 89% in [6]. The “Percent Control” value is 100% in experiment [7]; 100% in experiment [8]; 73% in [9]; 17% in [10]; 67% in experiment [11]; 91% in [12]. Further, the “Percent Control” value in experiment [13] is given as 100%; in [14], 100%; in [15], 100%; in experiment [16], 100%; in experiment [17], 100%; in [18], 85%. The “Percent Control” value in experiment [19] is 92%; in [20] it was 96%.
Regarding `COc1cc(N2CCN(C(C)C)CC2)ccc1Nc1nc(Nc2ccc(F)cc2C(=O)NC[C@@H](O)CO)c2cc[nH]c2n1` [GSK1392956A], the “Percent Control” value in experiment [1] was 88%; in experiment [2] it was 95%; in [3], 13%; in experiment [4], 6.8%; in experiment [5], 4.3%; in experiment [6], 78%. Also, the “Percent Control” value in [7] was 100%; in experiment [8], 100%; in experiment [9], 98%; in experiment [10] it was 100%; in [11], 77%; in experiment [12], 75%. Moreover, the “Percent Control” value came out at 100% in experiment [13]; 87% in [14]; 93% in experiment [15]; 53% in experiment [16]; 75% in experiment [17]; 24% in experiment [18]. Moreover, the “Percent Control” value in [19] is recorded as 74%; in experiment [20] it was 94%.
Turning to `CCS(=O)(=O)c1ccc(OC)c(Nc2ncc(-c3cccc(OC)c3)o2)c1` [GW580509X], the “Percent Control” value in [1] was 4.4%; in experiment [2], 100%; in experiment [3], 100%; in experiment [4], 90%; in experiment [5], 100%; in [6] it was 81%. For the same molecule, the “Percent Control” value in [7] was 100%; in experiment [8] it was 100%; in experiment [9], 59%; in experiment [10], 100%; in [11] it was 88%; in experiment [12], 100%. The “Percent Control” value is reported as 100% in [13]; 100% in [14]; 100% in experiment [15]; 39% in experiment [16]; 41% in [17]; 23% in [18]. The “Percent Control” value turned out to be 81% in experiment [19] and 100% in experiment [20].
As for `COc1ccc2c(-c3ccnc(Nc4cccc(OC(F)(F)F)c4)n3)cnn2n1` [GW810372X], the “Percent Control” value was 59% in [1]; 100% in [2]; 100% in experiment [3]; 98% in [4]; 100% in experiment [5]; 100% in experiment [6]. The “Percent Control” value in experiment [7] is 100%; in experiment [8], 100%; in [9] it was 100%; in experiment [10], 100%; in [11], 92%; in experiment [12] it was 100%. Moreover, the “Percent Control” value is listed as 100% in [13]; 81% in experiment [14]; 100% in experiment [15]; 35% in [16]; 13% in experiment [17]; 45% in [18]. The “Percent Control” value is 99% in [19] and 97% in [20].
`NS(=O)(=O)c1ccc(N/N=C2\C(=O)Nc3ccc(Cl)cc32)cc1` [GW280670X]: the “Percent Control” value in [1] is 54%; in experiment [2], 100%; in experiment [3] it was 100%; in experiment [4], 100%; in experiment [5], 100%; in experiment [6] it was 94%. The “Percent Control” value was 100% in [7]; 100% in experiment [8]; 100% in experiment [9]; 100% in [10]; 96% in [11]; 100% in [12]. The “Percent Control” value in [13] was found to be 100%; in [14], 100%; in experiment [15] it was 100%; in [16] it was 100%; in experiment [17] it was 100%; in experiment [18], 93%. Besides, the “Percent Control” value in experiment [19] and in [20] was 100% in each case.
`Cl.O=C(Nc1ccc(Oc2ccc3[nH]c(NC(=O)c4ccco4)nc3c2)cc1)Nc1cc(C(F)(F)F)ccc1F` [GW683134A]: the “Percent Control” value in experiment [1] was 91%; in experiment [2], 100%; in experiment [3] it was 100%; in experiment [4], 83%; in experiment [5], 89%; in experiment [6] it was 87%. The “Percent Control” value was 100% in [7]; 82% in experiment [8]; 0% in [9]; 5.1% in experiment [10]; 86% in experiment [11]; 82% in experiment [12]. In addition, the “Percent Control” value in experiment [13] is 100%; in experiment [14] it was 100%; in experiment [15] it was 100%; in [16], 100%; in [17], 93%; in [18] it was 83%. For the same molecule, the “Percent Control” value in experiment [19] stood at 92%; in experiment [20], 100%.
For `C[C@@H](Oc1cc(-n2cnc3ccc(OC4CCN(C)CC4)cc32)sc1C(N)=O)c1ccccc1Cl` [GSK579289A], the “Percent Control” value in [1] is 8.4%; in experiment [2], 100%; in [3], 29%; in experiment [4], 49%; in experiment [5], 28%; in experiment [6], 70%. Besides, the “Percent Control” value in experiment [7] is 83%; in [8], 89%; in [9] it was 92%; in [10] it was 90%; in [11], 78%; in [12], 100%. Besides, the “Percent Control” value in [13] is 80%; in experiment [14] it was 100%; in experiment [15], 93%; in [16] it was 100%; in experiment [17], 100%; in experiment [18], 49%. The “Percent Control” value in experiment [19] came to 92%; in experiment [20], 81%.
For `Cl.O=C(O[C@H]1CN[C@H](C#Cc2cc3ncnc(Nc4ccc5c(cnn5Cc5ccccc5)c4)c3s2)C1)N1CCOCC1` [GSK200398A], the “Percent Control” value in experiment [1] is 70%; in experiment [2], 89%; in experiment [3], 95%; in [4] it was 100%; in [5] it was 100%; in [6] it was 82%. The “Percent Control” value in experiment [7] is 100%; in [8], 100%; in experiment [9], 92%; in [10], 100%; in [11], 71%; in experiment [12], 100%. Also, the “Percent Control” value in experiment [13] stood at 100%; in [14], 89%; in experiment [15] it was 99%; in [16], 76%; in experiment [17] it was 100%; in experiment [18], 84%. Moreover, the “Percent Control” value in [19] is on record as 38%; in experiment [20], 0.1%.
As for `COc1ccc2[nH]c3c4[nH]c5ccc(OC)cc5c4c4c(c3c2c1)C(=O)NC4=O` [GW296115X], the “Percent Control” value in [1] is 56%; in experiment [2] it was 93%; in experiment [3] it was 22%; in [4], 4.9%; in experiment [5] it was 4.8%; in experiment [6] it was 90%. Also, the “Percent Control” value in [7] was 90%; in experiment [8], 19%; in experiment [9] it was 77%; in experiment [10], 72%; in experiment [11], 77%; in experiment [12], 84%. Besides, the “Percent Control” value was found to be 56% in experiment [13]; 0.4% in [14]; 2.2% in experiment [15]; 48% in experiment [16]; 79% in experiment [17]; 50% in experiment [18]. Also, the “Percent Control” value is 20% in experiment [19] and 64% in experiment [20].
With `NS(=O)(=O)c1ccc(Nc2ncc(-c3ccccc3)o2)cc1` [GW572399X], the “Percent Control” value was 53% in experiment [1]; 100% in [2]; 100% in experiment [3]; 100% in experiment [4]; 100% in [5]; 83% in experiment [6]. Besides, the “Percent Control” value is 100% in [7]; 100% in experiment [8]; 100% in experiment [9]; 100% in [10]; 81% in experiment [11]; 100% in experiment [12]. In addition, the “Percent Control” value stood at 100% in experiment [13]; 85% in experiment [14]; 100% in experiment [15]; 92% in experiment [16]; 81% in [17]; 57% in [18]. Moreover, the entries for the “Percent Control” value in experiment [19] and in experiment [20] were 98% and 100%, respectively.
